Screens (PubChem BioAssay)
A selection: hits, their analogues and other compounds. The true share with any hit is near 14%.
Pf growth 96h: Primary qHTS for delayed death inhibitors of the malarial parasite plastid, 96 hour incubation. actives 6.9% (n = 320,000). Potency, µM (highest dose often 28.7 µM), for the others: at the highest dose activity change, negative = inhibition, hits mostly inhibitors. AID 504834, 2011. P. falciparum luciferase reporter growth, 96 h; further: potency means the concentration at half of the fitted maximal effect
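Delayed-death screen, second-generation endpoint: infected erythrocytes, 2% hematocrit, 0.05% parasitemia final; 96 hours at 37 C, 5% CO2; luciferase detection reagent; luminescence decrease equals reduced growth.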
HCV inhibitor: qHTS Assay for Inhibitors of Hepatitis C Virus (HCV). Potency, µM (top dose mostly 41.8 µM), for the others: at the top dose activity change, negative = inhibition, hits mostly inhibitors. Huh7.5.1 HCVcc-Cre infection, luciferase reporter, 44 h. actives 3.4% (n = 340,000); further: potency means the concentration at half of the fitted maximal effect
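Reporter virus HCVcc-Cre (~0.5 moi) infects cells exposed to compound; seeding density 1,000 cells/well with 4 h settling beforehand. Luminescence, 15 sec read, taken 44 h post-infection following a 15 min RT substrate incubation.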
HCMV antiviral: qHTS Assay for inhibitors of the human cytomegalovirus (HCMV) | activity change, negative = inhibition, % at 57.5 µM | AID 1259415, 2018 | HFF cells, HCMV-luciferase reporter, 72 h; hits give low values | actives 4.5% (n = 410,000); in the data active means activity change below about -60%; inconclusive means no clear call, values can overlap the other calls; inactive means above about -39%
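Screen run at 2 compound doses on HFFs infected with reporter HCMV, MOI 1 PFU/cell. Luciferase activity from cell lysates at 72 h post infection gave inhibition relative to buffer-only and Salinomycin wells.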
Pf growth 48h: Primary qHTS for delayed death inhibitors of the malarial parasite plastid, 48 hour incubation; P. falciparum luciferase growth in erythrocytes, 48 h; actives 5.9% (n = 310,000); Potency, µM (series often up to 28.7 µM), for inactives: at the top dose activity change, negative = inhibition, usual class: inhibitors; further: potency means the concentration at half of the fitted maximal effect
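Luminescence readout; reporter = integrated firefly luciferase in P. falciparum. RBC culture at 2% hematocrit, 0.1% parasitemia final, 37 C/5% CO2; decreased signal taken as growth inhibition.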
Lassa entry inh: qHTS for Inhibitors of binding or entry into cells for Lassa Virus; Lassa virus pseudotype entry inhibition, cell reporter; Potency, µM (titrated, usually from 37.9 µM), for the others: top-dose activity change, negative = inhibition, usual class: inhibitors; actives 1.2% (n = 300,000); AID 540256, 2011; calls by dose curve; tested in HEK293 cells; further: potency means the concentration at half of the fitted maximal effect; nearly all actives have a fitted effect of over 50% in size
MARV entry inh: qHTS for inhibitors of binding or entry into cells for Marburg Virus; Marburg virus pseudotyped entry inhibition, cell reporter; Potency, µM (series often up to 37.8 µM), without a hit: at the top dose activity change, negative = inhibition, hits mostly inhibitors; actives 1.8% (n = 300,000); AID 540276, 2011; calls by dose curve; tested in HEK293 cells; further: potency means the concentration at half of the fitted maximal effect
An asterisk follows results filed as active; ? = inconclusive; / = no result shown; + = active, no number; [ ] = another dose, or the depositor's remark. Unless noted, the call rests on the fitted dose curve; in most records, active means well fitted inhibition curve with a large enough effect; inconclusive means small, poorly fitted or top-dose-only effect, or another doubt; inactive means no such curve, though single readings can be large or run the other way. On the % scale 0 is the no-effect control and ±100 the full control effect.

SMILES	Pf growth 96h	HCV inhibitor	HCMV antiviral	Pf growth 48h	Lassa entry inh	MARV entry inh
CCC(=O)Nc1cc(C(=O)N2CCC3(CC2)OCCO3)ccc1S(=O)(=O)c1ccc(C)cc1	3.7µM*	-5%	9	19%	7%	3%
CC(NC(=O)Cn1ncc2c3ccccc3n(Cc3ccc(F)cc3)c2c1=O)c1ccccc1 (stereo not drawn)	/	/	-8	/	0%[46.1 µM]	?
CCOC(=O)CC(=O)CSc1nc2c(cc1C#N)CCCCCC2	1.2µM*	6%	24	2.3µM*	-1%	?
CC(C)Nc1nc(NCCOc2ccccc2Cl)c2sc(-c3ccccc3)cc2n1	/	/	-101*	/	/	/
COc1cccc(/C=N/n2c(N)c(S(=O)(=O)c3cccs3)c3nc4ccccc4nc32)c1	?	-17%	-62*	?	1%	-1%
O=C(CCCN1C(=O)/C(=C/c2cccs2)SC1=S)Nc1cc([N+](=O)[O-])ccc1O	?	18%	-73*	-6%	/	/
COc1ccc(S(=O)(=O)NNC(=O)c2cc3cc4ccccc4nc3s2)cc1	-2%	5%	32	?	-2%	12%
CC1(C(=O)NS(=O)(=O)c2cccc(C#N)c2)CCN1C(=O)CCC1CCCC1 (stereo not drawn)	/	/	4	/	/	/
CCc1noc(C)c1C(=O)Nc1nc(-c2cc(OC)ccc2OC)cs1	?	?	-38	?	?	?
Cc1ccc(CCNC(=O)c2cc3c(=O)n(C)c4ccccc4c3n2C)cc1	/	/	-16	/	-23%[46.1 µM]	4%[46.1 µM]
COc1ccc(-c2nc(-c3ccccn3)ncc2S(C)(=O)=O)cc1	14%	-9%	-61*	366%	-12%	3%[46.1 µM]
O=c1n(Cc2ccccc2)c(O)c2n1Cc1ccccc1N=C2c1ccc(C(F)(F)F)cc1	/	/	8	/	/	/
COc1cccc(NC(=O)CN(C)C(=O)c2cccc(S(=O)(=O)N3CCN(c4ccc(F)cc4)CC3)c2)c1	?	?	?	-20%	?	?
CC(C)(C)C(=O)NC1(C(F)(F)F)NC(=O)N(c2ccc(F)cc2)C1=O (stereo not drawn)	12µM*	11%	-17	-12%	0%[46.1 µM]	-2%[46.1 µM]
CCOc1ccccc1NC(=O)COc1coc(CN2CCCc3ccccc32)cc1=O	?	13µM*	-5	13µM*	-16%	?
CCSc1nnc(NC(=O)CCC2CCCCC2)s1	/	37%	41	/	/	/
COc1ccc(/C=C(\C#N)c2nc(-c3cc4c(ccc5ccccc54)oc3=O)cs2)cc1O	/	/	16	/	3%[46.1 µM]	/
O=C(CCc1ccccc1)OCCN1CCOCC1	10µM*	21%	-2	67%	-14%	1%
Cc1cc(C(=O)N/N=C/c2cccnc2)c(C)o1	-16%	7%	-99*	39%	5%	13%
CN1CCc2cc(Cl)c(O)cc2[C@H]2c3ccccc3CC[C@@H]21	9.5µM*	/	/	12µM*	/	/
CCOc1ccc(-c2cc(C(=O)N3CCN(c4cccc(C(F)(F)F)c4)CC3)c3ccccc3n2)cc1	/	/	13	/	?	/
Cc1ccc(C(=O)c2cn(CC(=O)Nc3ccc(C)cc3Cl)c3nc(C)ccc3c2=O)cc1	/	/	12	/	30%[46.1 µM]	/
Cc1ccc(CN2CCN(C)CC2)c(C)c1	2.9µM*	2%	-20	16%	-1%	-10%
COc1c(S(=O)(=O)N2CCCCC2)ccc2c(S(=O)(=O)N3CCCCC3)cccc12	/	?	-85*	/	-30%	-16%
CCCCCCN(C(=O)CCl)c1ccccc1	?	5µM*	-100*	?	/	/
SMILES	Pf growth 96h	HCV inhibitor	HCMV antiviral	Pf growth 48h	Lassa entry inh	MARV entry inh
CCN(CC)c1ccc(NC(=O)C2COc3ccc(OC)cc3C2)c(C)c1 (stereo not drawn)	/	/	-79*	/	?	/
O=C(O)c1cc2cc(Cc3cccnc3)ccc2o1	-17%	/	/	-3%	5%	?
COc1ccc(C(=O)N2CCC(c3ccncc3)CC2)cc1OC	/	/	-11	/	-4%[46.1 µM]	/
C=C(C)CNC(=S)NN=C1c2ccccc2-c2ccccc21	?	11µM*	/	2%	?	?
COc1cc2cnc(-c3ccccc3)c(-c3ccc([N+](=O)[O-])cc3)c2cc1OC	?	3%	-27	7%	/	/
Cc1ccc(S(=O)(=O)n2ccc(-c3cccc(OCc4c(F)cccc4Cl)c3)n2)cc1	0.74µM*	?	17	3.7µM*	8%	6%
COC(=O)/C(=C/c1ccccc1)NC(=O)c1ccco1	-3%	-3%	3	-2%	-10%	-3%
COc1ccc(Cl)cc1Nc1nc(-c2cccnc2)cs1	2%	13µM*	-38	?	1%[46.1 µM]	?
Cc1ccc(-n2ncc(C(=O)NCCN3CCc4ccccc4C3)c2C2CCN(C(=O)OC(C)(C)C)CC2)cc1	/	/	+	/	?	/
COc1ccc(C2CC(c3cccs3)=NN2C(=O)CSc2nncn2C)cc1OC (stereo not drawn)	8%	2%	-27	1%	/	/
CCOCCCNC1=C(Cl)C(=O)c2ccccc2C1=O	?	-13%	-26	3.7µM*	/	/
CSc1ccc(-c2nc3cccc(C)n3c2Nc2ccc(Cl)cc2)cc1	/	/	78	/	-19%[46.1 µM]	?
C=CCn1c(SCC(=O)NC)nc2sc3c(c2c1=O)CCC3	/	19%	110	?	14%	?
Cc1ccc2[nH]c3c(=O)n(CC(=O)N(CCN(C)C)Cc4ccccc4)ncc3c2c1	/	/	-27	/	-17%[46.1 µM]	/
CCN(CC(=O)Nc1cc(Cl)ccc1C)C(=O)c1ccc(=O)n(Cc2ccccc2)n1	9.3µM*	-1%	?	?	1%	5%
CC(C)COC(=O)N1CCCCC1c1cc(C(=O)N2CCOCC2)no1 (stereo not drawn)	/	/	9	/	/	/
CSc1ccc(CN2CCC2(C)C(=O)NC2CCc3ccccc32)cc1 (stereo not drawn)	/	/	-14	/	/	/
CCCn1c(N)c(C(=O)CSc2ncc(C(F)(F)F)cc2Cl)c(=O)[nH]c1=O	-11%	-9%	-35	?	3.2µM*	?
CC1(C)[C@H](C(=O)NC2CCCCCC2)CC[C@]1(C)C(=O)O	/	/	/	/	/	21%
COc1ccc(N2CC(C(=O)Nc3nnc(SCC(=O)NC4CCCC4)s3)CC2=O)cc1 (stereo not drawn)	6.6µM*	0%	-6	-12%	0%	-13%
CCOc1ccc(C(=O)c2cnc3ccc(Cl)cc3c2S(=O)(=O)c2ccc(C)cc2)cc1	/	/	12	/	/	?
COc1ccc(OC)c(CCNC(=O)CCCn2c(=O)c3cccn3c3ccc(F)cc32)c1	/	/	26	/	-1%[46.1 µM]	/
